Data from the supplement of paper PMC7724964.

What was measured:
Assay in all cases: phage ELISA signal ratio (GST-PRM binding over GST background); higher = stronger binding of peptide-phage to the PRM
[1] = molecular target: T1, GIGYF2 507-602 GYF (domain begin residue: 507, domain end residue: 602), Q6Y7W6
T1 chain: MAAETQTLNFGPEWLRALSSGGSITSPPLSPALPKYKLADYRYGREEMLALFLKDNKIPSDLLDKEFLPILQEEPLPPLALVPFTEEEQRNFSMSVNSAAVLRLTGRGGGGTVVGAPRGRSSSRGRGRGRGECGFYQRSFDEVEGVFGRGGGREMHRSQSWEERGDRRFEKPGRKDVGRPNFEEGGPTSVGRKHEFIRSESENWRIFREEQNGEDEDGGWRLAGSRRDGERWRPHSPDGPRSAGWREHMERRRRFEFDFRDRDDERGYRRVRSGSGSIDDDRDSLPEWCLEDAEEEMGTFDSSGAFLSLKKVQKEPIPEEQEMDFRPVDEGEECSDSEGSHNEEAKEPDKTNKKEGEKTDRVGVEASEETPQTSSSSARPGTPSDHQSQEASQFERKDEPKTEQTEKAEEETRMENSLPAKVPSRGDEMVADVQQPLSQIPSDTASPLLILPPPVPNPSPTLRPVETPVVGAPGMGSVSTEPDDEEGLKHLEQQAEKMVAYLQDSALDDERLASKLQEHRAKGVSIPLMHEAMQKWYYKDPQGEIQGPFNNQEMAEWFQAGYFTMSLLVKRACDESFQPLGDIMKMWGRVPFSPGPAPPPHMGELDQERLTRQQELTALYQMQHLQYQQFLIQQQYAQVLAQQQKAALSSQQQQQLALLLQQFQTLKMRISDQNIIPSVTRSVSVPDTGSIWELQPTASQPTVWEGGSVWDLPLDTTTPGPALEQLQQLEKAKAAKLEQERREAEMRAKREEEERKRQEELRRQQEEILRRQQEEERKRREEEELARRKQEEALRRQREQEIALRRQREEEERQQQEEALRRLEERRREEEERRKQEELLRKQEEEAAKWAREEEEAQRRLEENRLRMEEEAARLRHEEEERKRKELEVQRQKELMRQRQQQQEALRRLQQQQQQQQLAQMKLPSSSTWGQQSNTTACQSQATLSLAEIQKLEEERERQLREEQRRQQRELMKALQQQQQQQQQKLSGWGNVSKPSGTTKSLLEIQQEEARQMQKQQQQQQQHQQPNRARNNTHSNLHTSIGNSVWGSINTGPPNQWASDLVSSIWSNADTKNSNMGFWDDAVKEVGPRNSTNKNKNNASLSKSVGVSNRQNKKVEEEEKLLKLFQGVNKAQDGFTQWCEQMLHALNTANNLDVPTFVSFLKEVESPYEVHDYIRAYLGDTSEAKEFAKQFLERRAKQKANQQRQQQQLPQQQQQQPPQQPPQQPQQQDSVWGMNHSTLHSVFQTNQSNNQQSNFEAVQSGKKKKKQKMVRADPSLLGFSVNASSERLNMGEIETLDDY
Method in brief: (§1)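 Approximately 48 individual clones from selection rounds 4 and 5 were tested by phage ELISA, and those scoring positive were sequenced. They came from five rounds of selecting an M13 phage library of randomized, cysteine-free, glycine-flanked hexadecapeptides on the gene-8 major coat protein against human peptide recognition domains fused to the C-terminus of glutathione S-transferase (GST) in 96-well plates. Each figure in the table is the ELISA signal on the GST-domain fusion relative to the signal on GST alone.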

[2] = molecular target: GGA3 579-723 Alpha_adaptinC2 (domain begin residue: 579, domain end residue: 723)
Method in brief: as §1

[3] = molecular target: T2, GNAZ 2-355 G-alpha (domain begin residue: 2, domain end residue: 355), P19086
T2 chain: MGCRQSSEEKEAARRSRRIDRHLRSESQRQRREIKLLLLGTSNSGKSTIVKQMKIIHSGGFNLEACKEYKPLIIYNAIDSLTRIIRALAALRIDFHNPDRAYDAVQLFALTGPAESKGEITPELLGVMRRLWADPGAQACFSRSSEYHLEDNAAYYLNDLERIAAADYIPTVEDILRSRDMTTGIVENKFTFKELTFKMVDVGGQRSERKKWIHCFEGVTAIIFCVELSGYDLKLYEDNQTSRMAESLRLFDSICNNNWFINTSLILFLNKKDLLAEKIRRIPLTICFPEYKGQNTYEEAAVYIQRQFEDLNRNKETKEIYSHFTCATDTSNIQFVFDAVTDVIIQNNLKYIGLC
Method in brief: as §1

[4] = molecular target: T3, GNAQ 2-359 G-alpha (domain begin residue: 2, domain end residue: 359), P50148
T3 chain: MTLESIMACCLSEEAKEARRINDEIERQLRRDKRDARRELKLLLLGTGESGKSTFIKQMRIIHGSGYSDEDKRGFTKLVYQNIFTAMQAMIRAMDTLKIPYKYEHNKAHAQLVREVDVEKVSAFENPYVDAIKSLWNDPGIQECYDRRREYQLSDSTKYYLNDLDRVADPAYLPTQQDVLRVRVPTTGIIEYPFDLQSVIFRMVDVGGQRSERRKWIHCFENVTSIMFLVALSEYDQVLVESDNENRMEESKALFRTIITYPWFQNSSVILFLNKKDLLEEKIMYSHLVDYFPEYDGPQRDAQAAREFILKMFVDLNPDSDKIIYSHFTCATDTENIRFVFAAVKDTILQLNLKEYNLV
Method in brief: as §1

[5] = molecular target: GGA3 1-153 VHS (domain begin residue: 1, domain end residue: 153)
Method in brief: as §1

[6] = molecular target: GNAI1 2-354 G-alpha (domain begin residue: 2, domain end residue: 354), P63096
GNAI1 2-354 G-alpha (domain begin residue: 2, domain end residue: 354), P63096, sequence (P63096 whole entry): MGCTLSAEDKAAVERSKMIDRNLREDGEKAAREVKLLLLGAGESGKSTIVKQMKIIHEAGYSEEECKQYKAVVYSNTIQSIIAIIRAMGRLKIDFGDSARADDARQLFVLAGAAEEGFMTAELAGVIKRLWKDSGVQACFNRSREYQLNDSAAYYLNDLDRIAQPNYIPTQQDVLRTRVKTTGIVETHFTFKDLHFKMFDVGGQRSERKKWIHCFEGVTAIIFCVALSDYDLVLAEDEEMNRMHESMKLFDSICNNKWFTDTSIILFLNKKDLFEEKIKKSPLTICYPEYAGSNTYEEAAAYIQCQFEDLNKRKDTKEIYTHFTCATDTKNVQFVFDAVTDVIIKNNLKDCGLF
Method in brief: as §1

[7] = molecular target: T4, GIGYF1 448-540 GYF (domain begin residue: 448, domain end residue: 540), O75420
T4 chain: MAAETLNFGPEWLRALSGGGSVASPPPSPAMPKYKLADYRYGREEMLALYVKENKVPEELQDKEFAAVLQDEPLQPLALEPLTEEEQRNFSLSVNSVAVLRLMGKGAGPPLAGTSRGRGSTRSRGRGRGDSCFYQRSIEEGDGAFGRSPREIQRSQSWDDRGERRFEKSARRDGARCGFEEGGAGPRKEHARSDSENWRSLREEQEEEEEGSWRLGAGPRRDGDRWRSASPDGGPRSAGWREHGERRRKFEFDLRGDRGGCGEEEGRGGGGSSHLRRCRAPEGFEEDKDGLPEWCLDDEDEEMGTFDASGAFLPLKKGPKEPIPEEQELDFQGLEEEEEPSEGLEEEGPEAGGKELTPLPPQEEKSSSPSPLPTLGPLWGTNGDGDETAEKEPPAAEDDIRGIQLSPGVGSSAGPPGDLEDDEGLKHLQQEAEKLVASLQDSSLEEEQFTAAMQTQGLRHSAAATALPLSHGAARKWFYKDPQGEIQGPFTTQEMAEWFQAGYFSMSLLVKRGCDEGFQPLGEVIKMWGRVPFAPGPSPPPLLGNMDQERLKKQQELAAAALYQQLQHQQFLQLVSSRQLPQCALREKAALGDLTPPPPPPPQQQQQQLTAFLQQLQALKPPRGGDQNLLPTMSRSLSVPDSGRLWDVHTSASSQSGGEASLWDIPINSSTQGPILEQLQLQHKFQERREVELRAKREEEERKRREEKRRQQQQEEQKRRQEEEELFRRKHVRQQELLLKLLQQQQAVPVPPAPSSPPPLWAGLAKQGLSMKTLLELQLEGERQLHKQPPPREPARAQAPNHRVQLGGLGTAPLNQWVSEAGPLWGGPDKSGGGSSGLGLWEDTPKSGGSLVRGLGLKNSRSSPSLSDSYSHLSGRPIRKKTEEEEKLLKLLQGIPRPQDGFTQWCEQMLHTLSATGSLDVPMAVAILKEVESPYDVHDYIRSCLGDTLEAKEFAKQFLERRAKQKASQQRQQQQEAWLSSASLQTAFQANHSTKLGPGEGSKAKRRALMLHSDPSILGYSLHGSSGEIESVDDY
Method in brief: as §1

[8] = molecular target: T5, SPRED2 1-124 WH1 (domain begin residue: 1, domain end residue: 124), Q7Z698
T5 chain: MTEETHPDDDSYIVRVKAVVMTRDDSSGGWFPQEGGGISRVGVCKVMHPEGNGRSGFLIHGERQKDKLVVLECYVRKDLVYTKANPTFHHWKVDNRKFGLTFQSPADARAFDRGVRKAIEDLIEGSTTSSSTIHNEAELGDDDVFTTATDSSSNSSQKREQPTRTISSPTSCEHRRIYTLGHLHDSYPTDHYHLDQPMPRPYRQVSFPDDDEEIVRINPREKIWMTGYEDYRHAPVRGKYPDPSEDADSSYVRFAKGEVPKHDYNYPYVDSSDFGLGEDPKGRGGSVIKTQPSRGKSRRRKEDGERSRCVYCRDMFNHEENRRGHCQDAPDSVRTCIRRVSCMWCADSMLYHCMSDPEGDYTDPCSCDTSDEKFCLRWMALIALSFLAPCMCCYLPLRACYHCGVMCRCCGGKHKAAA
Method in brief: as §1

B1: unnamed (peptide)
chain: NYPNHPPGYEKWFQTM
[1]
  phage ELISA signal ratio: 26.6

B2: unnamed (peptide)
chain: ASQWEWDDWLYIHSQT
[2]
  phage ELISA signal ratio: 7.22

B3: unnamed (peptide)
chain: ARDLPPGFVMSPENAM
[1]
  phage ELISA signal ratio: 11.7

B4: unnamed (peptide)
chain: GEQMMWVDWGQWHWYE
[2]
  phage ELISA signal ratio: 26

B5: unnamed (peptide)
chain: AWGKYQSWEPQEWPAT
[2]
  phage ELISA signal ratio: 13.4

B6: unnamed (peptide)
chain: DTWMWGGYVSHTVQPY
[2]
  phage ELISA signal ratio: 23.1

B7: unnamed (peptide)
chain: QWEFEHDATLLVLEQM
[3]
  phage ELISA signal ratio: 26.5

B8: unnamed (peptide)
chain: AMTPPGFPHNTQMIRA
[1]
  phage ELISA signal ratio: 16.9

B9: unnamed (peptide)
chain: ITAEWQAREEYKLRVQ
[4]
  phage ELISA signal ratio: 29.2

B10: unnamed (peptide)
chain: HAWWYNENLDQWVDTS
[3]
  phage ELISA signal ratio: 16.7

B11: unnamed (peptide)
chain: PQQHFWEMDVPMIQLW
[3]
  phage ELISA signal ratio: 8.66

B12: unnamed (peptide)
chain: SMEWWSKGDVSLIDIS
[3]
  phage ELISA signal ratio: 4.45

B13: unnamed (peptide)
chain: PDTELIDVHQWRTSQW
[5]
  phage ELISA signal ratio: 22.1

B14: unnamed (peptide)
chain: SVPWYSEPWAIDMMSF
[6]
  phage ELISA signal ratio: 49.6

B15: unnamed (peptide)
chain: QWPTYSQWMTRDEILI
[3]
  phage ELISA signal ratio: 3.11

B16: unnamed (peptide)
chain: DWSQWQTAAMEEMITW
[2]
  phage ELISA signal ratio: 18.5

B17: unnamed (peptide)
chain: QRPPGNWGEVTQVPIL
[1]
  phage ELISA signal ratio: 9.77

B18: unnamed (peptide)
chain: AWQISEEWKVREAYQQ
[4]
  phage ELISA signal ratio: 25.5

B19: unnamed (peptide)
chain: WEDWMEDWRQWEEPRK
[2]
  phage ELISA signal ratio: 31.4

B20: unnamed (peptide)
chain: IQWNDMDFENLSGWWG
[2]
  phage ELISA signal ratio: 4.03

B21: unnamed (peptide)
chain: IENSQPWITEYGAWEV
[2]
  phage ELISA signal ratio: 6.07

B22: unnamed (peptide)
chain: HDVEPIWSMPWWQMDY
[3]
  phage ELISA signal ratio: 17.6

B23: unnamed (peptide)
chain: TPPGYTMLMKEHSARH
[1]
  phage ELISA signal ratio: 20.5

B24: unnamed (peptide)
chain: IVVGDWENEWFAHLVK
[6]
  phage ELISA signal ratio: 4.48

B25: unnamed (peptide)
chain: TIDTPPGFPTSQHEGM
[7]
  phage ELISA signal ratio: 16.8

B26: unnamed (peptide)
chain: RFPPGMMQQLPQYADS
[1]
  phage ELISA signal ratio: 29.9

B27: unnamed (peptide)
chain: SAPPGYQTGLLMAEYR
[7]
  phage ELISA signal ratio: 7.85
[8]
  phage ELISA signal ratio: 3.46

B28: unnamed (peptide)
chain: SEVHPPGFAQEHHIMQ
[1]
  phage ELISA signal ratio: 23.9
